Reference: PubChem BioAssay (Tox21)
Records with an inconclusive call do not appear. Calls of active or inactive are those of the source. Unless noted, the call rests on the fitted dose curve; in most records, active means well fitted curve in the direction sought with a large enough effect in the repeat runs; inconclusive means weak or mixed curves; inactive means no such curve, though single readings can be large; an effect the other way counts as inactive or inconclusive.

Columns and labels:
[1] = qHTS assay for small molecule agonists of the p53 signaling pathway (AID 651631; calls by dose curve; further: nearly all actives have a fitted effect of over 15% in size; further: potency means the concentration at half of the fitted maximal effect)
Outline: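 HCT-116 p53RE-bla reporter line, 16 h compound treatment at 37 °C, then fluorescence after 2 h with B/G FRET substrate.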

[2] = qHTS assay for small molecules that induce genotoxicity in human embryonic kidney cells expressing luciferase-tagged ATAD5 (AID 651632); further: nearly all actives have a fitted effect of over 15% in size
Outline: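 A rise in luciferase signal from ATAD5-tagged HEK293T cells marks genetic stress. Cells were exposed to compounds for 16 hr at 37C, 5% CO2, then luciferase was quantified after a 30 min room-temperature incubation with Amplite.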

[3] = qHTS assay for small molecule agonists of the p53 signaling pathway - cell viability (AID 651633; calls by dose curve; further: nearly all actives have a fitted effect of over 30% in size; further: potency means the concentration at half of the fitted maximal effect)
Outline: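 Viability counter-read: CellTiter-Glo luminescence (30 min, room temperature) in the same p53RE-bla plates. These plates had been exposed to compounds for 16 h at 37 C.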

[4] = qHTS assay for small molecule disruptors of the mitochondrial membrane potential - cell viability (AID 720634; calls by dose curve;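 further: human HepG2 liver cancer cells; series mostly up to about 83 µM; nearly all actives have a fitted effect of over 20% in size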)
Outline: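 Cytotoxicity was quantified from ATP content by CellTiter-Glo luminescence in the same wells as the MMP dye read-out. HepG2 (2,000 cells/well) were plated overnight and exposed to compounds for 1 hr at 37 C.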

[5] = qHTS assay to test for compound auto fluorescence at 590 nm (red) in HepG2 cells (AID 720674)
Outline: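 We screened compounds on adherent HepG2 cells, incubating them for an hour at 37 C in 5% CO2 before reading emission at 590 nm under 540 nm excitation; values reflect equivalence to Rose Bengal sodium fluorescence.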

[6] = qHTS assay to test for compound auto fluorescence at 535 nm (green) in HepG2 cells (AID 720675)
[7] = qHTS assay to test for compound auto fluorescence at 460 nm (blue) in HEK293 cells (AID 720678)
Outline: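 After cell attachment (4-5 hr, 37C), compounds were pinned onto HEK293 monolayers in 10% dialyzed FBS medium. The blue channel (405/460 nm) was read following overnight culture. Equivalency was calculated against triamterene.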

[8] = qHTS assay to test for compound auto fluorescence at 590 nm (red) in HEK293 cells (AID 720679)
Outline: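 Plates of HEK293 cells (10% dialyzed FBS) are treated with 23 nL compound or DMSO vehicle after a 4-5 hr attachment period, incubated overnight at 37C, and read for red fluorescence at 540/590nm.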

[9] = qHTS assay for small molecules that induce genotoxicity in human embryonic kidney cells expressing luciferase-tagged ATAD5 - cell viability (AID 651634; calls by dose curve; further: nearly all actives have a fitted effect of over 25% in size; further: potency means the concentration at half of the fitted maximal effect)
Outline: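 Cytotoxicity counter-readout: after 15.5 hr compound treatment at 37C, live-cell protease activity in ATAD5-luciferase HEK293T cells measured by CellTiter-Fluor fluorescence, 30 min development at 37C.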

[10] = qHTS assay for small molecule disruptors of the mitochondrial membrane potential (AID 720635); further: potency means the concentration at half of the fitted maximal effect
Outline: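 Mitochondrial membrane potential tracked with Mito-MPS dye, red aggregates (ex 540/em 590 nm) against green monomers (ex 490/em 535 nm). Compound treatment 1 hr at 37C, dye 30 min in HepG2.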
On the % scale 0 is the no-effect control and ±100 the full control effect.

COc1c(C(C)(C)C)cc([N+](=O)[O-])c(C)c1[N+](=O)[O-]
inactive: Potency [1] | Potency [2] | Potency [3] | Potency [4] | outcome [5] | outcome [6] | outcome [7] | outcome [8]

ClC=C(Cl)Cl
inactive: Potency [1] | Potency [2] | Potency [9] | Potency [4] | Potency [10] | outcome [5] | outcome [6] | outcome [7] | outcome [8]

C=CC(=O)OC
inactive: Potency [1] | Potency [3] | Potency [9] | Potency [4] | outcome [5] | outcome [6] | outcome [7] | outcome [8]

CO/C=C(/C(=O)OC)c1ccccc1COc1cccc(C(F)(F)F)n1
active: Potency [1] 8.63 µM | Potency [10] 6.85 µM
inactive: Potency [2] | Potency [3] | outcome [5] | outcome [6] | outcome [8]

Nc1ccc(N=Nc2ccc(-c3ccc(N=Nc4c(S(=O)(=O)O)cc5cc(S(=O)(=O)O)c(N=Nc6ccccc6)c(O)c5c4N)cc3)cc2)c(N)c1
inactive: Potency [1] | Potency [2] | Potency [9] | Potency [4] | outcome [5] | outcome [6] | outcome [7] | outcome [8]
active: Potency [10] 6.24 µM

CC(C)(Cl)[N+](=O)[O-]
inactive: Potency [1] | Potency [2] | Potency [9] | Potency [4] | outcome [5] | outcome [6] | outcome [7] | outcome [8]

Nc1nc(=S)[nH][nH]1
inactive: Potency [1] | Potency [2] | Potency [4] | Potency [10] | outcome [5] | outcome [6] | outcome [7] | outcome [8]

Brc1ccccc1
inactive: Potency [1] | Potency [2] | Potency [9] | Potency [4] | Potency [10] | outcome [5] | outcome [6] | outcome [8]

O=C(O)C(F)(F)C(F)(F)C(F)(F)C(F)(F)C(F)(F)C(F)(F)C(F)(F)C(F)(F)C(F)(F)C(F)(F)F
inactive: Potency [1] | Potency [2] | Potency [9] | Potency [4] | outcome [5] | outcome [6] | outcome [7] | outcome [8]

CN1C[C@H](CNC(=O)OCc2ccccc2)C[C@@H]2c3cccc4c3c(cn4C)C[C@H]21
inactive: Potency [1] | Potency [2] | Potency [9] | Potency [4] | outcome [5] | outcome [6] | outcome [8]

CCC(C)(NC(=O)c1cc(Cl)c(C)c(Cl)c1)C(=O)CCl (configuration not stated)
inactive: Potency [2] | outcome [5] | outcome [6] | outcome [7] | outcome [8]
active: Potency [1] 27.5 µM | Potency [10] 17.3 µM

CCC(COC(=O)c1cc(OC)c(OC)c(OC)c1)(c1ccccc1)N(C)C (configuration not stated)
inactive: Potency [1] | Potency [2] | Potency [9] | Potency [4] | outcome [5] | outcome [6] | outcome [7] | outcome [8]

ClCC(Br)CBr (configuration not stated)
inactive: Potency [1] | Potency [2] | Potency [3] | Potency [4] | outcome [5] | outcome [6] | outcome [7] | outcome [8]

ClCc1ccccc1
inactive: Potency [1] | Potency [2] | Potency [9] | Potency [4] | Potency [10] | outcome [5] | outcome [6] | outcome [7] | outcome [8]

O=C(O)c1ccccc1C(=O)Nc1cccc2ccccc12
inactive: Potency [1] | Potency [2] | Potency [3] | Potency [4] | outcome [5] | outcome [6] | outcome [8]

CO[C@@H]1[C@H](OC(=O)NC(=O)CCl)CC[C@]2(CO2)[C@H]1[C@@]1(C)O[C@@H]1CC=C(C)C
inactive: Potency [4] | Potency [10] | fluorescence, relative to Rose Bengal [5] -0.229% [at 18.6 µM] | fluorescence, % of fluorescein control [6] -0.0271% [at 18.6 µM] | fluorescence, % of fluorescent control [8] 0.143% [at 18.6 µM]
active: Potency [1] 18.8 µM

CCCCN(N=O)C(=N)N[N+](=O)[O-]
inactive: Potency [3] | Potency [4] | Potency [10] | outcome [5] | outcome [6] | outcome [7] | outcome [8]
active: Potency [1] 62.4 µM

COP(=S)(OC)Oc1ccc([N+](=O)[O-])cc1Cl
inactive: Potency [1] | Potency [2] | outcome [5] | outcome [6] | outcome [7] | outcome [8]
active: Potency [10] 24.3 µM

CCOc1ccc(C(C)(C)COCc2cccc(Oc3ccccc3)c2)cc1
inactive: Potency [1] | Potency [2] | Potency [9] | Potency [4] | outcome [5] | outcome [6] | outcome [7] | outcome [8]

CCOC(=O)C(Cl)C(C)=O (configuration not stated)
inactive: Potency [1] | Potency [2] | Potency [9] | Potency [4] | outcome [5] | outcome [6] | outcome [7] | outcome [8]

S=C=NCc1ccccc1
active: Potency [1] 69.3 µM | Potency [10] 55 µM
inactive: Potency [3] | Potency [4] | outcome [5] | outcome [6] | outcome [7] | outcome [8]

CCCCOC(=O)c1ccccc1C(=O)OCc1ccccc1
inactive: Potency [1] | Potency [2] | Potency [3] | Potency [4] | outcome [5] | outcome [6] | outcome [8]

C=CC(=O)OCC(C)C
inactive: Potency [1] | Potency [2] | Potency [9] | outcome [5] | outcome [6] | outcome [7] | outcome [8]

CNP(=O)(OC)Oc1ccc(C(C)(C)C)cc1Cl (configuration not stated)
inactive: Potency [2] | Potency [3] | Potency [9] | Potency [4] | Potency [10] | outcome [5] | outcome [6] | outcome [7] | outcome [8]

CCc1ccc(C(=O)NN(C(=O)c2cc(C)cc(C)c2)C(C)(C)C)cc1
inactive: Potency [2] | Potency [3] | outcome [5] | outcome [6] | outcome [7] | outcome [8]
active: Potency [9] 0.486 µM

OCCCBr
inactive: Potency [2] | Potency [3] | Potency [9] | Potency [4] | outcome [5] | outcome [6] | outcome [8]

O=C(N[C@H](c1ccccc1)[C@@H]1CN2CCC1CC2)c1c(Cl)ccc(C(F)(F)F)c1Cl
active: Potency [10] 43.9 µM
inactive: Potency [2] | Potency [3] | Potency [9] | outcome [5] | outcome [6] | outcome [7] | outcome [8]

Cl/C=C\Cl
inactive: Potency [2] | Potency [3] | Potency [9] | Potency [4] | Potency [10] | outcome [5] | outcome [6] | outcome [7] | outcome [8]

ClCCCCBr
inactive: Potency [2] | Potency [3] | Potency [9] | Potency [4] | outcome [5] | outcome [6] | outcome [7] | outcome [8]

COC(C)(C)CCC[C@H](C)C/C=C/C(C)=C/C(=O)OC(C)C
inactive: Potency [2] | Potency [9] | outcome [5] | outcome [6] | outcome [7] | outcome [8]
active: Potency [3] 61.1 µM | Potency [10] 30.6 µM

Clc1cc(Cl)c(Cl)c(Cl)c1
inactive: Potency [2] | Potency [3] | Potency [9] | Potency [4] | Potency [10] | outcome [5] | outcome [6] | outcome [8]
